Test results from PubChem BioAssay (NCATS).
Results filed as inconclusive are left out. Activity calls are given as the source filed them. Calls follow the shape of the dose curve; as a rule, active = well fitted curve in the direction sought with a large enough effect; inconclusive = small, poorly fitted or top-dose-only effect, or another doubt; inactive = no such curve, though single readings can be large; an effect the other way counts as inactive or inconclusive.

Assays:
NIH3T3 = assay: qHTS assay to identify novel small-molecules to repurpose for Merkel cell carcinoma treatment (AID 1296009); conditions: MCC and control cell lines, CellTiter-Glo viability, 72 h; at 44.8 µM (top of the series) unless noted; also: nearly all actives have a fitted effect of over 60% in size
Method in brief: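 Cells were treated for 72 hr at 37 degree celsius with compounds in 8- or 11-point dose response. Viability was read by CellTiter-Glo luminescence, normalized to no-cell (cytotoxicity) and DMSO controls.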

C33A = assay: Primary qHTS to identify gynecologic anti-cancer compounds using libraries of approved drugs and bioactive compounds (AID 1345084); conditions: Gynecologic cancer cell panel viability, ATPlite luminescence, 48 h; series mostly up to 57.5 µM; also: % is scaled to controls: 0 for no effect and ±100 for the full control effect; nearly all actives have a fitted effect of over 55% in size
Method in brief: (§1)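 Five-concentration response, 48 h; readout is ATP-driven luciferase luminescence.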

CAOV3 = assay: as above; conditions: Gynecologic cancer cell panel viability, ATPlite luminescence, 48 h; series mostly up to 57.5 µM
Method in brief: as §1

CASKI = assay: as above; conditions: Gynecologic cancer cell panel viability, ATPlite luminescence, 48 h; series mostly up to 57.5 µM
Method in brief: as §1

Es-2 = assay: as above; conditions: Gynecologic cancer cell panel viability, ATPlite luminescence, 48 h; series mostly up to 57.5 µM
Method in brief: as §1

HeLa = assay: as above; conditions: Gynecologic cancer cell panel viability, ATPlite luminescence, 48 h; series mostly up to 57.5 µM
Method in brief: as §1

Hek293T = assay: as above; conditions: Gynecologic cancer cell panel viability, ATPlite luminescence, 48 h, control line for the selectivity index; series mostly up to 57.5 µM
Method in brief: as §1

JEG-3 = assay: as above; conditions: Gynecologic cancer cell panel viability, ATPlite luminescence, 48 h; series mostly up to 57.5 µM
Method in brief: as §1

OV90 = assay: as above; conditions: Gynecologic cancer cell panel viability, ATPlite luminescence, 48 h; series mostly up to 57.5 µM
Method in brief: as §1

PA-1 = assay: as above; conditions: Gynecologic cancer cell panel viability, ATPlite luminescence, 48 h; series mostly up to 57.5 µM
Method in brief: as §1

SKOV3 = assay: as above; conditions: Gynecologic cancer cell panel viability, ATPlite luminescence, 48 h; series mostly up to 57.5 µM
Method in brief: as §1

Tov-21-G = assay: as above; conditions: Gynecologic cancer cell panel viability, ATPlite luminescence, 48 h; series mostly up to 57.5 µM
Method in brief: as §1

Tov112D = assay: as above; conditions: Gynecologic cancer cell panel viability, ATPlite luminescence, 48 h; series mostly up to 57.5 µM
Method in brief: as §1

CC(=O)OC(C)(C)/C=C/C(=O)[C@](C)(O)C1[C@H](O)C[C@@]2(C)[C@@H]3CC=C4[C@@H](C[C@H](O[C@@H]5O[C@H](CO)[C@@H](O)[C@H](O)[C@H]5O)C(=O)C4(C)C)[C@]3(C)C(=O)C[C@]12C (stereo not given in full)
inactive: outcome (NIH3T3) inactive [at 17.4 µM] | Potency (C33A) | Potency (CAOV3) | outcome (CASKI) | Potency (Es-2) | Potency (HeLa) | Potency (Hek293T) | Potency (JEG-3) | Potency (OV90) | Potency (PA-1) | Potency (SKOV3) | Potency (Tov-21-G) | Potency (Tov112D)

C=C1CCC2[C@@](C)(C(=O)O)CCC[C@@]2(C)[C@@H]1CCc1ccoc1 (stereo not given in full)
inactive: outcome (NIH3T3) | Potency (C33A) | Potency (CAOV3) | outcome (CASKI) | Potency (Es-2) | Potency (HeLa) | Potency (Hek293T) | Potency (JEG-3) | Potency (OV90) | Potency (PA-1) | Potency (Tov-21-G) | Potency (Tov112D)

CCC1OC(=O)C(C)CC(C)C(=O)/C(C)=C/C(C)C(=O)/C=C/C1(C)O (stereo not given)
inactive: outcome (NIH3T3) | Potency (C33A) | Potency (CAOV3) | outcome (CASKI) | Potency (Es-2) | Potency (HeLa) | Potency (Hek293T) | Potency (JEG-3) | Potency (OV90) | Potency (PA-1) | Potency (SKOV3) | Potency (Tov-21-G) | Potency (Tov112D)

CC(C)(O)C1CC=C(C(=O)OC[C@H]2O[C@@H](Oc3cc(C(=O)O)cc(O)c3O)[C@H](O)[C@@H](O)[C@@H]2O)CC1 (stereo not given in full)
inactive: outcome (NIH3T3) inactive [at 17.4 µM] | Potency (C33A) | Potency (CAOV3) | outcome (CASKI) | Potency (Es-2) | Potency (HeLa) | Potency (Hek293T) | Potency (JEG-3) | Potency (OV90) | Potency (PA-1) | Potency (Tov-21-G) | Potency (Tov112D)

COC1OC(=O)C2=C1C1(C)CCCC(C)(C)C1CC2O (stereo not given)
inactive: outcome (NIH3T3) | Potency (C33A) | Potency (CAOV3) | outcome (CASKI) | Potency (Es-2) | Potency (HeLa) | Potency (Hek293T) | Potency (JEG-3) | Potency (OV90) | Potency (PA-1) | Potency (Tov-21-G) | Potency (Tov112D)

CCOC(=O)c1ccc(NC2CCCCC2)c(N)c1
inactive: outcome (NIH3T3) | Potency (C33A) | Potency (CAOV3) | outcome (CASKI) | Potency (Es-2) | Potency (HeLa) | Potency (Hek293T) | Potency (JEG-3) | Potency (OV90) | Potency (PA-1) | Potency (Tov-21-G) | Potency (Tov112D)

C=C1Cc2c(Cl)cc3[nH]c4c5c3c2[C@@]2(O)[C@@H]1C[C@@H]2C(C)(C)O[C@H]5C1CC[C@@]2(O)[C@@]35O[C@@H]3[C@H]3OC(C)(C)[C@H]3O[C@H]5CC[C@]2(C)[C@@]41C (stereo not given in full)
inactive: outcome (NIH3T3) inactive [at 17.4 µM] | Potency (C33A) | Potency (CAOV3) | outcome (CASKI) | Potency (Es-2) | Potency (HeLa) | Potency (Hek293T) | Potency (JEG-3) | Potency (OV90) | Potency (PA-1) | Potency (Tov-21-G) | Potency (Tov112D)

C=CCc1ccc(O[C@@H]2O[C@H](CO)[C@@H](O)[C@H](O)[C@H]2O)c(O[C@@H]2O[C@H](CO)[C@@H](O)[C@H](O)[C@H]2O)c1
inactive: outcome (NIH3T3) inactive [at 17.4 µM] | Potency (C33A) | Potency (CAOV3) | outcome (CASKI) | Potency (Es-2) | Potency (HeLa) | Potency (Hek293T) | Potency (JEG-3) | Potency (OV90) | Potency (PA-1) | Potency (Tov-21-G) | Potency (Tov112D)

CC1(C)CC[C@]2(C(=O)O)CC[C@]3(C)C(=CCC4[C@@]5(C)CC[C@H](O[C@@H]6O[C@H](C(=O)O)[C@@H](O)[C@H](O[C@@H]7O[C@H](CO)[C@H](O)[C@H](O)[C@H]7O)[C@H]6O[C@@H]6O[C@H](CO)[C@@H](O)[C@H](O)[C@H]6O)C(C)(C)C5CC[C@]43C)[C@@H]2C1 (stereo not given in full)
inactive: outcome (NIH3T3) inactive [at 4.96 µM] | activity change, negative = cytotoxicity (C33A) 4.15% [at 6.55 µM] | activity change, negative = cytotoxicity (CAOV3) 0.251% [at 6.55 µM] | activity change, negative = cytotoxicity (CASKI) 11.8% [at 6.55 µM] | activity change, negative = cytotoxicity (Es-2) -0.476% [at 6.55 µM] | activity change, negative = cytotoxicity (HeLa) -1.9% [at 6.55 µM] | activity change, negative = cytotoxicity (Hek293T) -0.735% [at 6.55 µM] | activity change, negative = cytotoxicity (JEG-3) 4.16% [at 6.55 µM] | activity change, negative = cytotoxicity (OV90) 8.65% [at 6.55 µM] | activity change, negative = cytotoxicity (PA-1) 2.41% [at 6.55 µM] | activity change, negative = cytotoxicity (Tov-21-G) -6.57% [at 6.55 µM] | activity change, negative = cytotoxicity (Tov112D) -3.27% [at 6.55 µM]

CC1=C[C@H](O)[C@H]2C(C)(C)CCC[C@]2(C)[C@@]1(O)CO
inactive: outcome (NIH3T3) | Potency (C33A) | Potency (CAOV3) | outcome (CASKI) | Potency (Es-2) | Potency (HeLa) | Potency (Hek293T) | Potency (JEG-3) | Potency (OV90) | Potency (PA-1) | Potency (Tov-21-G) | Potency (Tov112D)

COc1cc(CO)cc(OC)c1O[C@@H]1O[C@H](CO)[C@@H](O)[C@H](O)[C@H]1O
inactive: outcome (NIH3T3) | Potency (C33A) | Potency (CAOV3) | outcome (CASKI) | Potency (Es-2) | Potency (HeLa) | Potency (Hek293T) | Potency (JEG-3) | Potency (OV90) | Potency (PA-1) | Potency (Tov-21-G) | Potency (Tov112D)

COc1ccc(C(=O)NCc2cc(C(C)C)no2)cc1OC1CCN(C)CC1
inactive: outcome (NIH3T3) | Potency (C33A) | Potency (CAOV3) | outcome (CASKI) | Potency (Es-2) | Potency (HeLa) | Potency (Hek293T) | Potency (JEG-3) | Potency (OV90) | Potency (PA-1) | Potency (Tov-21-G) | Potency (Tov112D)

H-DPPDPDRFYGMM-NH2
inactive: outcome (NIH3T3) inactive [at 17.4 µM] | Potency (C33A) | Potency (CAOV3) | outcome (CASKI) | Potency (Es-2) | Potency (HeLa) | Potency (Hek293T) | Potency (JEG-3) | Potency (OV90) | Potency (PA-1) | Potency (Tov-21-G) | Potency (Tov112D)

C=C1C(OC(C)=O)[C@@]23CCC4[C@](C)(C(=O)O)CCC[C@@]4(C)[C@]2(O)CC[C@H]1C3 (stereo not given in full)
inactive: outcome (NIH3T3) | Potency (C33A) | Potency (CAOV3) | outcome (CASKI) | Potency (Es-2) | Potency (HeLa) | Potency (Hek293T) | Potency (JEG-3) | Potency (OV90) | Potency (PA-1) | Potency (Tov-21-G) | Potency (Tov112D)
